# Data reported in article PMC5540273 (PLoS ONE, 2017).
# Where two headings read alike, the source gives them in different places.
# Key:
# AAK1 = settings: n = 1
# ABL1-nonphosphorylated = settings: n = 1
# ABL1-phosphorylated = settings: n = 1
# ABL2 = settings: concentration: 1 μM, replicates: in singlicate; n = 1
# ACVR1B = settings: concentration: 1 μM, replicates: in singlicate; n = 1
# ACVR1 = settings: concentration: 1 μM, replicates: in singlicate; n = 1
# ACVR2A = settings: concentration: 1 μM, replicates: in singlicate; n = 1
# ACVR2B = settings: concentration: 1 μM, replicates: in singlicate; n = 1
# ACVRL1 = settings: concentration: 1 μM, replicates: in singlicate; n = 1
# ADCK3 = test system: T1, ADCK3; settings: concentration: 1 μM, replicates: in singlicate; n = 1
# T1 construct: gene CABC1
# ADCK4 = settings: concentration: 1 μM, replicates: in singlicate; n = 1
# AKT1 = settings: concentration: 1 μM, replicates: in singlicate; n = 1
# AKT2 = settings: n = 1
# AKT3 = settings: concentration: 1 μM, replicates: in singlicate; n = 1
# ALK = settings: concentration: 1 μM, replicates: in singlicate; n = 1
# AMPK-alpha1 = test system: T2, AMPK-alpha1; settings: concentration: 1 μM, replicates: in singlicate; n = 1
# T2 construct: gene PRKAA1
# AMPK-alpha2 = test system: T3, AMPK-alpha2; settings: concentration: 1 μM, replicates: in singlicate; n = 1
# T3 construct: gene PRKAA2
# ANKK1 = settings: concentration: 1 μM, replicates: in singlicate; n = 1
# ARK5 = test system: T4, ARK5; settings: concentration: 1 μM, replicates: in singlicate; n = 1
# T4 construct: gene NUAK1
# ASK1 = test system: T5, ASK1; settings: concentration: 1 μM, replicates: in singlicate; n = 1
# T5 construct: gene MAP3K5
# [1] = concentration: 1 μM, replicates: in singlicate
# 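Further: KINOMEscan kinase panel screen.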
smiles,measurement,setting,value
COc1cccc(NC(=O)NC2CCN(c3ccnc(Nc4cc(OC)c(OC)c(OC)c4)n3)C2)c1 (centres unmarked) [GSK1379763],%Inh,AAK1; [1],74%
same,%Inh,ABL1-nonphosphorylated; [1],0%
same,%Inh,ABL1-phosphorylated; [1],0%
same,%Inh,ABL2,0%
same,%Inh,ACVR1B,0%
same,%Inh,ACVR1,0%
same,%Inh,ACVR2A,89%
same,%Inh,ACVR2B,0%
same,%Inh,ACVRL1,0%
same,%Inh,ADCK3,0%
same,%Inh,ADCK4,59%
same,%Inh,AKT1,0%
same,%Inh,AKT2; [1],7%
same,%Inh,AKT3,0%
same,%Inh,ALK,45%
same,%Inh,AMPK-alpha1,0%
same,%Inh,AMPK-alpha2,0%
same,%Inh,ANKK1,40%
same,%Inh,ARK5,18%
same,%Inh,ASK1,0%
COc1cccc(C2=C(Nc3ccc(Cl)c(C(=O)O)c3)C(=O)NC2=O)c1 [SB-390769],%Inh,AAK1; [1],9%
same,%Inh,ABL1-nonphosphorylated; [1],11%
same,%Inh,ABL1-phosphorylated; [1],100%
same,%Inh,ABL2,16%
same,%Inh,ACVR1B,0%
same,%Inh,ACVR1,15%
same,%Inh,ACVR2A,100%
same,%Inh,ACVR2B,5%
same,%Inh,ACVRL1,0%
same,%Inh,ADCK3,0%
same,%Inh,ADCK4,22%
same,%Inh,AKT1,0%
same,%Inh,AKT2; [1],0%
same,%Inh,AKT3,0%
same,%Inh,ALK,36%
same,%Inh,AMPK-alpha1,6%
same,%Inh,AMPK-alpha2,2%
same,%Inh,ANKK1,99.4%
same,%Inh,ARK5,24%
same,%Inh,ASK1,12%
COc1cc(Nc2nccc(N3CCC(NC(=O)c4cc5ccccc5s4)C3)n2)cc(OC)c1OC (centres unmarked) [GSK1379760],%Inh,AAK1; [1],58%
same,%Inh,ABL1-nonphosphorylated; [1],0%
same,%Inh,ABL1-phosphorylated; [1],0%
same,%Inh,ABL2,7%
same,%Inh,ACVR1B,0%
same,%Inh,ACVR1,28%
same,%Inh,ACVR2A,16%
same,%Inh,ACVR2B,11%
same,%Inh,ACVRL1,0%
same,%Inh,ADCK3,0%
same,%Inh,ADCK4,26%
same,%Inh,AKT1,1%
same,%Inh,AKT2; [1],8%
same,%Inh,AKT3,0%
same,%Inh,ALK,19%
same,%Inh,AMPK-alpha1,45%
same,%Inh,AMPK-alpha2,30%
same,%Inh,ANKK1,12%
same,%Inh,ARK5,17%
same,%Inh,ASK1,20%
Cl.NC(=O)c1cccc(Nc2nccc(Nc3ccc(Oc4c(Cl)cccc4Cl)c(Cl)c3)n2)c1 [GW659009],%Inh,AAK1; [1],15%
same,%Inh,ABL1-nonphosphorylated; [1],67%
same,%Inh,ABL1-phosphorylated; [1],0%
same,%Inh,ABL2,85%
same,%Inh,ACVR1B,100%
same,%Inh,ACVR1,0%
same,%Inh,ACVR2A,0%
same,%Inh,ACVR2B,0%
same,%Inh,ACVRL1,7%
same,%Inh,ADCK3,0%
same,%Inh,ADCK4,14%
same,%Inh,AKT1,0%
same,%Inh,AKT2; [1],0%
same,%Inh,AKT3,0%
same,%Inh,ALK,3%
same,%Inh,AMPK-alpha1,0%
same,%Inh,AMPK-alpha2,0%
same,%Inh,ANKK1,3%
same,%Inh,ARK5,0%
same,%Inh,ASK1,0%
COc1cccc(-c2ccc3c(NC(=O)C4CC4)n[nH]c3n2)c1 [SB-710903],%Inh,AAK1; [1],12%
same,%Inh,ABL1-nonphosphorylated; [1],83%
same,%Inh,ABL1-phosphorylated; [1],76%
same,%Inh,ABL2,24%
same,%Inh,ACVR1B,0%
same,%Inh,ACVR1,18%
same,%Inh,ACVR2A,0%
same,%Inh,ACVR2B,22%
same,%Inh,ACVRL1,0%
same,%Inh,ADCK3,3%
same,%Inh,ADCK4,48%
same,%Inh,AKT1,0%
same,%Inh,AKT2; [1],0%
same,%Inh,AKT3,0%
same,%Inh,ALK,29%
same,%Inh,AMPK-alpha1,0%
same,%Inh,AMPK-alpha2,13%
same,%Inh,ANKK1,0%
same,%Inh,ARK5,0%
same,%Inh,ASK1,12%
CCn1c(-c2nonc2N)nc2c(C#CC(C)(C)O)ncc(OCCCCN)c21.O=C(O)C(F)(F)F.O=C(O)C(F)(F)F [GSK507274],%Inh,AAK1; [1],41%
same,%Inh,ABL1-nonphosphorylated; [1],0%
same,%Inh,ABL1-phosphorylated; [1],4%
same,%Inh,ABL2,11%
same,%Inh,ACVR1B,0%
same,%Inh,ACVR1,3%
same,%Inh,ACVR2A,7%
same,%Inh,ACVR2B,0%
same,%Inh,ACVRL1,0%
same,%Inh,ADCK3,26%
same,%Inh,ADCK4,13%
same,%Inh,AKT1,93.5%
same,%Inh,AKT2; 1 µM,99.1%
same,%Inh,AKT3,72%
same,%Inh,ALK,28%
same,%Inh,AMPK-alpha1,1%
same,%Inh,AMPK-alpha2,0%
same,%Inh,ANKK1,0%
same,%Inh,ARK5,50%
same,%Inh,ASK1,0%
COc1cc(Nc2nccc(-c3c(-c4cccc(NC(=O)c5c(F)cccc5F)c4)nn4ccccc34)n2)cc(OC)c1OC [GSK323521],%Inh,AAK1; [1],44%
same,%Inh,ABL1-nonphosphorylated; [1],52%
same,%Inh,ABL1-phosphorylated; [1],0%
same,%Inh,ABL2,33%
same,%Inh,ACVR1B,19%
same,%Inh,ACVR1,0%
same,%Inh,ACVR2A,7%
same,%Inh,ACVR2B,15%
same,%Inh,ACVRL1,25%
same,%Inh,ADCK3,10%
same,%Inh,ADCK4,0%
same,%Inh,AKT1,8%
same,%Inh,AKT2; [1],0%
same,%Inh,AKT3,5%
same,%Inh,ALK,14%
same,%Inh,AMPK-alpha1,20%
same,%Inh,AMPK-alpha2,23%
same,%Inh,ANKK1,13%
same,%Inh,ARK5,8%
same,%Inh,ASK1,5%
CC(=O)Nc1nc2cnc(Nc3cc(NC(=O)c4cccc(C5(C#N)CC5)c4Cl)ccc3C)nc2s1,%Inh,AAK1; [1],23%
same,%Inh,ABL1-nonphosphorylated; [1],99%
same,%Inh,ABL1-phosphorylated; [1],59%
same,%Inh,ABL2,70%
same,%Inh,ACVR1B,0%
same,%Inh,ACVR1,0%
same,%Inh,ACVR2A,0%
same,%Inh,ACVR2B,0%
same,%Inh,ACVRL1,0%
same,%Inh,ADCK3,0%
same,%Inh,ADCK4,0%
same,%Inh,AKT1,7%
same,%Inh,AKT2; [1],13%
same,%Inh,AKT3,0%
same,%Inh,ALK,0%
same,%Inh,AMPK-alpha1,7%
same,%Inh,AMPK-alpha2,21%
same,%Inh,ANKK1,0%
same,%Inh,ARK5,2%
same,%Inh,ASK1,0%
CN1CCN(Cc2cccc(-c3ccc4c(Nc5ccc(Oc6ccccc6)cc5)ccnc4c3)c2)CC1 [GW578342],%Inh,AAK1; [1],10%
same,%Inh,ABL1-nonphosphorylated; [1],91.6%
same,%Inh,ABL1-phosphorylated; [1],20%
same,%Inh,ABL2,23%
same,%Inh,ACVR1B,0%
same,%Inh,ACVR1,0%
same,%Inh,ACVR2A,0%
same,%Inh,ACVR2B,0%
same,%Inh,ACVRL1,0%
same,%Inh,ADCK3,8%
same,%Inh,ADCK4,9%
same,%Inh,AKT1,0%
same,%Inh,AKT2; [1],11%
same,%Inh,AKT3,0%
same,%Inh,ALK,23%
same,%Inh,AMPK-alpha1,8%
same,%Inh,AMPK-alpha2,0%
same,%Inh,ANKK1,6%
same,%Inh,ARK5,0%
same,%Inh,ASK1,0%
CNC(=O)c1ccccc1Nc1nc(Nc2ccc(N3CCOCC3)cc2)ncc1Cl.Cl [GSK1576028],%Inh,AAK1; 1 µM,89%
same,%Inh,ABL1-nonphosphorylated; 1 µM,98.8%
same,%Inh,ABL1-phosphorylated; 1 µM,99.6%
same,%Inh,ABL2,95.6%
same,%Inh,ACVR1B,85%
same,%Inh,ACVR1,95%
same,%Inh,ACVR2A,18%
same,%Inh,ACVR2B,43%
same,%Inh,ACVRL1,42%
same,%Inh,ADCK3,35%
same,%Inh,ADCK4,44%
same,%Inh,AKT1,42%
same,%Inh,AKT2; [1],62%
same,%Inh,AKT3,0%
same,%Inh,ALK,88%
same,%Inh,AMPK-alpha1,99.2%
same,%Inh,AMPK-alpha2,99.4%
same,%Inh,ANKK1,12%
same,%Inh,ARK5,99.8%
same,%Inh,ASK1,0%
